Measurements taken from PubChem BioAssay (Tox21).
Values joined by “and” are separate entries in the source; they are usually repeats but may differ in a detail not shown here. Equal entries are not always repeated. Inconclusive results are not listed. Active and inactive are the calls of the source. The call rests on the fitted dose curve; in most records, active means well fitted cell-killing curve with a large enough effect in the repeat runs; inconclusive means weak or mixed curves; inactive means flat fitted curve, though single readings scatter.

Experiment: qHTS RealTime-Glo MT Cell Viability Assay in HepG2 cells - 16 hour (AID 1224885); further: nearly all actives have a fitted effect of over 50% in size
Settings: RealTime-Glo luminescence; series mostly up to 76.8 µM
Source text: U.S. Tox21 Program National Center for Advancing Translational Sciences [NCATS] NIH Chemical Genomics Center [NCGC] U.S. Environmental Protection Agency [EPA] National Institutes of Environmental Health Sciences [NIEHS] National Toxicology Program [NTP] U.S. Food and Drug Administration [FDA] Tox21 Assay Overview: Measure of cell viability is critical in the cell-base assay. Analysis of cell viability is necessary for the characterization of cell responses to cytotoxic drugs and environmental stress. A RealTime-Glo MT Cell Viability Assay to monitor cell viability in real time of continues cell culture during 40 hours of compound treatment was used to screen Tox21 10K library compounds in HepG2 cells. The RealTime-Glo MT Cell Viability Assay is a nonlytic, homogeneous, bioluminescent method to measure cell viability in real time using a simple, plate-based method. The assay involves adding NanoLuc luciferase and a cell-permeant prosubstrate to cells in culture. Viable cells reduce the proprietary prosubstrate to generate a substrate for NanoLuc luciferase. This substrate diffuses from cells into the surrounding culture medium, where it is rapidly used by the NanoLuc Enzyme to produce a luminescent signal. The signal correlates with the number of viable cells, making the assay well suited for cytotoxicity studies.
Tox21 Assay Protocol Summary: The mixture of HepG2 cell suspension and reagents were dispensed at 600cells/6 ul/well in 1536-well tissue culture treated black solid bottom plates using a Multidrop dispenser. After the assay plates were incubated at a 37 C/5% CO2 incubator for 5 hours, 23 nL of compounds dissolved in DMSO, positive and negative controls was transferred to the assay plate by a pintool work station. The plates were incubated at 37 C for 40 hours. The luminescence intensity were measured at 0h, 8h, 16h, 24h, 32h and 40h time points using ViewLux plate reader during compound treatment.
On the % scale 0 is the no-effect control and ±100 the full control effect.

| SMILES | outcome | activity change, negative = cytotoxic |
| --- | --- | --- |
| CCCCN(CCCC)CCCC | inactive | – |
| CCC(O)OC(O)CC (stereo not given) | inactive | – |
| CCCCCCCCCCCCCCO | inactive | – |
| CCCCCC(N)=O | inactive | – |
| CC(=O)Nc1ccccc1 | inactive | – |
| CC(C)(C)[C@@H](O)[C@@H](Cc1ccc(Cl)cc1)n1cncn1 | inactive | – |
| OCCOCCN1CCN(C2=Nc3ccccc3Sc3ccccc32)CC1 | inactive | – |
| Cc1cccc(O)c1 | inactive | – |
| C=C(C)C(=O)O[C@H]1C[C@@H]2CC[C@@]1(C)C2(C)C | inactive | – |
| O=C(O)CCCC[C@@H]1SC[C@@H]2NC(=O)N[C@@H]21 | inactive | – |
| O=C(CC(C(=O)OC1CCCCC1)S(=O)(=O)O)OC1CCCCC1 (stereo not given) | inactive | – |
| CN(C)CCC(c1ccc(Cl)cc1)c1ccccn1 (stereo not given) | inactive | – |
| CCCCCC1=CCCC1=O | inactive | – |
| O=C(O)CC(C(=O)O)C(CC(=O)O)C(=O)O (stereo not given) | inactive | – |
| CCN(CC)CCCC(C)Nc1ccnc2cc(Cl)ccc12 (stereo not given) | – | 1.09% [at 6.97 µM] (inactive) and -5.7% [at 15.8 µM] (inactive) |
| Cc1cnc(C(=O)NCCc2ccc(S(=O)(=O)NC(=O)NC3CCCCC3)cc2)cn1 | inactive | – |
| CC1=CCC2CC1C2(C)C (stereo not given) | inactive | – |
| Cc1ccc(N(C)C)cc1 | inactive | – |
| O=C(O)c1ccc(C(=O)O)cc1 | inactive | – |
| c1ccc2c(c1)ccc1ccccc12 | inactive | – |

| SMILES | outcome | activity change, negative = cytotoxic |
| --- | --- | --- |
| Cc1ccc2oc(=O)ccc2c1 | inactive | – |
| O=C(O)[C@H](O)[C@@H](O)[C@H](O)[C@H](O)CO | inactive | – |
| CN(C)CCC(c1ccccc1)c1ccccn1 (stereo not given) | inactive | – |
| OCc1cccnc1 | inactive | – |
| CC(=O)c1ccccc1 | inactive | – |
| CC1=C(C)S(=O)(=O)CCS1(=O)=O | inactive | – |
| O=C(O)c1cc(=O)c2c(OCC(O)COc3cccc4oc(C(=O)O)cc(=O)c34)cccc2o1 | inactive | – |
| O=C(Oc1ccccc1)c1ccccc1 | inactive | – |
| ON=C1CCCCC1 | inactive | – |
| O=S1(=O)CC=CC1 | inactive | – |
| CCCCCCCCCC | inactive | – |
| c1ccc2scnc2c1 | inactive | – |
| CCCCCC/C(C=O)=C\c1ccccc1 | inactive | – |
| COc1ccc(NC(C)=O)cc1N | inactive | – |
| O=C=NCCCCCCN=C=O | inactive | – |
| C#C[C@]1(O)CC[C@H]2[C@@H]3CCC4=CC(=O)CC[C@@H]4[C@H]3CC[C@@]21C | inactive | – |
| Cc1occc(=O)c1O | inactive | – |
| CCc1ccc(CCOc2ccc(CC3SC(=O)NC3=O)cc2)nc1 (stereo not given) | inactive | – |
| CC(C)CC(=O)CC(C)C | inactive | – |
| CC(C)(N)CO | inactive | – |
